From the supplement of paper PMC12494721
Structures can show the parent of a compound that is named as a salt.

test system: Ruminococcus gnavus DSM 108212; experiment: growth (OD595) fold change vs plate DMSO controls (fold change (ratio)); higher = more growth; conditions: incubation time: 27 h, anaerobic, 37 °C
How it was run: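 Absorbance at 595 nm was read after shaking the anaerobic mGAM cultures, which had grown in 96-well plates for 27 h at 37 °C. After blank subtraction and background correction against 20 µM compound solutions in water, a calibration factor of 5 gave OD values. Growth is the fold change against the median of the plate's DMSO controls. Values are the mean of 2 biological replicates, with fold changes above 1.5 set to NA.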

| Structure (SMILES) | growth |
| --- | --- |
| CCCCCCCCCCCCCCCCCCCCCC(=O)Nc1ccn([C@@H]2O[C@H](CO)[C@@H](O)[C@@H]2O)c(=O)n1 [Enocitabine] (20 µM) | 0.975 |
| COCC1=C(C(=O)OC(C)OC(=O)OC(C)C)N2C(=O)[C@@H](NC(=O)/C(=N\OC)c3csc(N)n3)[C@H]2SC1 (stereo partly drawn) [Cefpodoxime proxetil] (20 µM) | 1.18 |
| COc1cccc2c1C(=O)c1c(O)c3c(c(O)c1C2=O)C[C@@](O)(C(=O)CO)C[C@@H]3O[C@H]1C[C@H](N)[C@@H](O)[C@H](C)O1 [Epirubicin hydrochloride] (20 µM) | 0.386 |
| CN1CCCN(C(c2ccccc2)c2ccc(Cl)cc2)CC1 (stereo not drawn) [Homochlorcyclizine dihydrochloride] (20 µM) | 0.861 |
| COc1ccc(/C=C/C(=O)Nc2ccccc2C(=O)O)cc1OC [Tranilast] (20 µM) | 1.08 |
| CC(C)Nc1ncccn1 [Isaxonine] (20 µM) | 1.01 |
| CC(=O)N[C@@H](CS)C(=O)O [Acetylcysteine] (20 µM) | 0.985 |
| C=C1C[C@@]23CC[C@H]4[C@@](C)(CCC[C@@]4(C)C(=O)O[C@@H]4O[C@H](CO)[C@@H](O)[C@H](O)[C@H]4O)[C@@H]2CC[C@]1(O[C@@H]1O[C@H](CO)[C@@H](O)[C@H](O)[C@H]1O[C@@H]1O[C@H](CO)[C@@H](O)[C@H](O)[C@H]1O)C3 [Stevioside] (50 µM) | 0.976 |
| Nc1ccc(S(=O)(=O)Nc2nccs2)cc1 [Sulfathiazole] (20 µM) | 0.853 |
| CC(=O)OCC(=O)[C@@]1(O)CC[C@H]2[C@@H]3CCC4=CC(=O)C=C[C@]4(C)[C@@]3(F)[C@@H](O)C[C@@]21C [Isoflupredone acetate] (20 µM) | 1 |
| CC(=O)CCCCn1c(=O)c2c(ncn2C)n(C)c1=O [Pentoxifylline] (20 µM) | 0.929 |
| CCN(CC)CCOC(=O)C1(C2CCCCC2)CCCCC1 [Dicyclomine hydrochloride] (20 µM) | 0.659 |
| CC(=O)OCC(=O)[C@@]1(O)[C@H](C)C[C@H]2[C@@H]3CCC4=CC(=O)C=C[C@]4(C)[C@@]3(F)[C@@H](O)C[C@@]21C [Dexamethasone acetate] (20 µM) | 0.878 |
| Cc1nc2n(c(=O)c1CCN1CCC(c3noc4cc(F)ccc34)CC1)CCCC2O (stereo not drawn) [Paliperidone] (20 µM) | 1 |
| O=C(Nc1cccc2c(=O)cc(-c3nnn[nH]3)oc12)c1ccc(OCCCCc2ccccc2)cc1 [Pranlukast] (20 µM) | 0.934 |
| CCC(Cc1c(I)cc(I)c(N)c1I)C(=O)O (stereo not drawn) [Iopanoic acid] (20 µM) | 1.05 |
| C/C(=C\C(=O)OCCCCCCCCC(=O)O)C[C@@H]1OC[C@H](C[C@@H]2O[C@H]2[C@@H](C)[C@H](C)O)[C@@H](O)[C@H]1O [Mupirocin] (20 µM) | 0.934 |
| CC(Oc1c(Cl)cccc1Cl)C1=NCCN1 (stereo not drawn) [Lofexidine] (20 µM) | 1.04 |
| CCOc1ccc(NC(=O)CC(C)O)cc1 (stereo not drawn) [Bucetin] (20 µM) | 1.07 |
| CN(C)CCc1c[nH]c2ccc(Cn3cncn3)cc12 [Rizatriptan benzoate] (20 µM) | 0.996 |
| CC(C)OC(=O)C(C(=O)OC(C)C)=C1SC=CS1 [Malotilate] (20 µM) | 1.16 |
| CC1CS(=O)(=O)CCN1/N=C/c1ccc([N+](=O)[O-])o1 (stereo not drawn) [Nifurtimox] (20 µM) | 1.04 |
| CC(=O)OCC(=O)[C@@]12OC3(CCCC3)O[C@@H]1C[C@H]1[C@@H]3CCC4=CC(=O)C=C[C@]4(C)[C@@]3(F)[C@@H](O)C[C@@]12C [Amcinonide] (20 µM) | 1.19 |
| OC[C@H]1O[C@@H](c2ccc(Cl)c(Cc3ccc(O[C@H]4CCOC4)cc3)c2)[C@H](O)[C@@H](O)[C@@H]1O [Empagliflozin] (20 µM) | 0.989 |
| CC(CN(C)C)CN1c2ccccc2Sc2ccccc21 (stereo not drawn) [Trimeprazine tartrate] (20 µM) | 0.937 |
| CCC(=O)O[C@]1(C(=O)SCF)[C@H](C)C[C@H]2[C@@H]3C[C@H](F)C4=CC(=O)C=C[C@]4(C)[C@@]3(F)[C@@H](O)C[C@@]21C [Fluticasone propionate] (20 µM) | 0.998 |
| OC[C@H]1O[C@@H](n2cnc3cncnc32)[C@H](O)[C@@H]1O [Nebularine] (20 µM) | 0.831 |
| C=C1[C@H](CO)[C@@H](O)C[C@@H]1n1cnc2c(=O)[nH]c(N)nc21 [Entecavir] (20 µM) | 1.04 |
